Results from PubChem BioAssay AID1835 (Johns Hopkins Ion Channel Center, 2009).
About 750 (31%) of roughly 2,400 compounds were called active. This is one part of the list. A number with no mark means an inactive call.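 Rule for the calls: active = median signal gain over dofetilide-blocked control wells reaching their mean plus 3 SD, so readout 1 at least 0; inactive = the rest.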

biological target: Voltage-gated inwardly rectifying potassium channel KCNH2 (Homo sapiens) (UniProt Q12809); assay: hERG protection against dofetilide inhibition, confirmation, cell-based, thallium flux, duplicate retest, dofetilide IC70 (AID 1835); conditions: hERG cell line, FluxOR thallium flux, dofetilide-blocked; at 10 µM; hits give high values
Sequence (Q12809 whole entry, looked up): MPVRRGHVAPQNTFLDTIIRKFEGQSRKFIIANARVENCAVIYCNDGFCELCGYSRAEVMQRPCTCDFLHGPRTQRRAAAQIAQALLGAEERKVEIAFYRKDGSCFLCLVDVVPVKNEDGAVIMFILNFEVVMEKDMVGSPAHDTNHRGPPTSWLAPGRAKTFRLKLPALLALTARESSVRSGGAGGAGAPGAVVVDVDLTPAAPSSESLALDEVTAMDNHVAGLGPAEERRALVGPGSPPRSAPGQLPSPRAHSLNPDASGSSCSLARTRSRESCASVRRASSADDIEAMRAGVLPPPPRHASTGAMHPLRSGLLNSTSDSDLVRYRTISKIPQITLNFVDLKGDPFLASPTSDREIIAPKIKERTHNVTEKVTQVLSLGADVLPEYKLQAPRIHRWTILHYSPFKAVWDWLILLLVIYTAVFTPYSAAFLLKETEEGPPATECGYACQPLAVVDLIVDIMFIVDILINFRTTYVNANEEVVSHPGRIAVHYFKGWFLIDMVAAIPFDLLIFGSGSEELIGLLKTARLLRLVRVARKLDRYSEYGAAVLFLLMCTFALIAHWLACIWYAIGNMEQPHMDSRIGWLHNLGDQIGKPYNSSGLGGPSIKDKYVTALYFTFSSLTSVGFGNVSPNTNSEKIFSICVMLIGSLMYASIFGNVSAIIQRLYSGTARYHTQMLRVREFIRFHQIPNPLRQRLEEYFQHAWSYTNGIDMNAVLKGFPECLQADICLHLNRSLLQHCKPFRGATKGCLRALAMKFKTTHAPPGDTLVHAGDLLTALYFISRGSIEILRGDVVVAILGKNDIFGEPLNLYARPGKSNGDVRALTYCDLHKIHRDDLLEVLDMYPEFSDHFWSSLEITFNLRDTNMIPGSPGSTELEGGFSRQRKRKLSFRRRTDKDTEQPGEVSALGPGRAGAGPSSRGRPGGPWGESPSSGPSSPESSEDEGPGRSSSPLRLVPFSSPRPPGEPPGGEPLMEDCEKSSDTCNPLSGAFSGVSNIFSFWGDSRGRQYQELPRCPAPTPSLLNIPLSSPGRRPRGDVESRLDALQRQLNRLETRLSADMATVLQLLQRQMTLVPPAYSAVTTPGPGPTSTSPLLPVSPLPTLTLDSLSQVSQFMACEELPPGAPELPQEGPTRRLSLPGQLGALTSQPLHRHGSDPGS

Row | Compound | activity increase over dofetilide control, less the hit threshold
1 | O=c1[nH]c(C(Cl)(Cl)Cl)nc2ccc3ccccc3c12 | 4% (active)
2 | COc1ccc2nc(NC(=S)NC(=O)c3ccco3)sc2c1 | 2% (active)
3 | NC(=O)C1CCN(C(=O)CC(c2ccccc2)c2ccccc2)CC1 | -17%
4 | COc1ccccc1C(=O)Nc1ccnn1C1CCN(C(=O)c2ccoc2C)CC1 | -7%
5 | COc1nnc(-c2ccc(C)c(S(=O)(=O)NC(C)(C)CO)c2)c2ccccc12 | -17%
6 | Cc1ccc(/C(O)=C/C(=O)C(=O)NC23CC4CC(CC(C4)C2)C3)cc1 | 10% (active)
7 | O=C(CCc1ccc(S(=O)(=O)N2CCCCC2)cc1)c1nnc(-c2ccccc2)o1 | -14%
8 | CC(C)(C)NC(=O)C(=O)NNC(=O)c1ccc(C(C)(C)C)cc1 | 38% (active)
9 | N#CCCN(Cc1ccccc1)C(=S)NC(=O)c1ccccc1 | -3%
10 | COc1ccc(-c2c(C)c3ccc(OCC(C)=O)cc3oc2=O)cc1 | -20%
11 | O=C1N(CN2CCN(Cc3ccccc3)CC2)c2ccccc2C12OCCCO2 | -4%
12 | O=S(=O)(Nc1ccc(Cc2ccncc2)cc1)c1ccc(Cl)c(Cl)c1 | -6%
13 | O=c1c(-c2cccc3ccccc23)[n+]([O-])c2ccccc2n1O | 9% (active)
14 | COc1ccc(C(=O)NCc2nnc(SCC(=O)NC3CCCCC3)n2C)cc1 | -18%
15 | O=C(Nc1ccc(Cl)c(Cl)c1)Nc1nnc(CSc2ccccc2)s1 | -10%
16 | CCOc1ccccc1NC(=S)NC(=O)c1ccco1 | 3% (active)
17 | Cc1ccc(NN=Nc2nc3c([nH]2)c(=O)n(C)c(=O)n3C)cc1 | -6%
18 | C=CCNC(=O)c1ccccc1NC(=O)COc1ccc(OC)cc1 | -2%
19 | Cc1ccc(S(=O)(=O)N2CCOCC2)cc1NC(=O)CSc1nc2ccccc2c(=O)n1Cc1ccccc1 | -5%
20 | O=[N+]([O-])c1ccc(CSc2nnc(SCc3ccc(Cl)cc3)s2)cc1 | 0%
21 | Cc1ccc(-c2n[nH]c(=S)nc2-c2ccc(C)cc2)cc1 | 13% (active)
22 | COc1ccc(OCC(=O)Nc2c3c(nn2-c2ccc(OC)cc2)CS(=O)(=O)C3)cc1 | -18%
23 | CC(C)c1ccc(OCC(=O)NN2C(=O)c3ccccc3C2=O)c(Br)c1 | -17%
24 | CC(/C=C1\SC(=S)N(NS(=O)(=O)c2ccccc2)C1=O)=C\c1ccccc1 | 15% (active)
25 | O=C(NC(=S)N(CC1CCC1)CC1CCCO1)c1cccc([N+](=O)[O-])c1 (stereo unspecified) | 14% (active)
26 | CCCCOC(=O)Cn1c2ccc(OC)cc2c2nc3ccccc3nc21 | -28%

Row | Compound | activity increase over dofetilide control, less the hit threshold
27 | Cc1ccccc1C(=O)NNC(=O)C(=O)Nc1cccc(Cl)c1C | 27% (active)
28 | Cc1cc(N2C(=O)C(O)=C(C(=O)c3cccs3)C2c2ccccc2)no1 (stereo unspecified) | -11%
29 | Cc1cc(C(=O)N/N=C/c2ccc(O)c([N+](=O)[O-])c2)n[nH]1 | -13%
30 | Fc1cccc(/C=N/Nc2ccc3ccccc3n2)c1 | -7%
31 | COc1ccc(C(CC(=O)O)NC(=O)C(c2ccccc2)c2ccccc2)cc1 (stereo unspecified) | -10%
32 | CC(C)Oc1cccc(C(=O)N2CCCC2)c1 | -4%
33 | Cc1cccc(/C=N/n2c(COc3ccccc3)n[nH]c2=S)c1 | 1% (active)
34 | CS(=O)(=O)N(CCc1ccccc1)CC(=O)N1CCN(c2ccc(F)cc2)CC1 | -9%
35 | Cc1cc(-c2cccc(Br)c2)c(C#N)c(N)n1 | -15%
36 | Cc1cc(C)cc(N(C(=O)c2cc3ccccc3oc2=O)C2C=CS(=O)(=O)C2)c1 (stereo unspecified) | -13%
37 | CCCCCCCc1c(O)nc(SCC(=O)O)[nH]c1=O | -6%
38 | Cc1ccc2[nH]c(C(=O)O)c(-c3ccccc3)c2c1 | -16%
39 | O=C(NC(=S)N1CCc2ccccc21)c1ccccc1Cl | 53% (active)
40 | COC(=O)c1ccc(NC(=S)NC(=O)c2cc(-c3ccccc3)nc3ccccc23)cc1 | 11% (active)
41 | CC(C)OC(=O)c1c(NC(=O)c2ccco2)sc2c1CCCCC2 | -12%
42 | CCc1nc2sc3c(c2c(=S)[nH]1)CC(C)(C)OC3 | -8%
43 | CCCSc1cc(NCCOC(C)=O)c([N+](=O)[O-])c2nonc12 | -13%
44 | O=C(O)c1ccccc1P(=O)(c1ccccc1)c1ccccc1 | -20%
45 | O=c1[nH]n2c(=O)c3c([nH]c2c1N=Nc1ccccc1)CCC3 | -14%
46 | CCOc1ccc(NC(=S)NC(=O)c2ccco2)cc1 | 10% (active)
47 | COc1ccccc1NC(=O)C(=O)NNC(=O)COc1ccc2ccccc2c1 | 94% (active)
48 | Nc1nc2n(n1)C1(CCCCC1)C1=C(CCCC1)N2 | -26%
49 | Cc1nn(-c2ccccc2)c(N2CCCC2)c1/C=N/O | -16%
50 | CCc1ccccc1NC(=O)CC1CS(=O)(=O)CC1CC(=O)Nc1ccccc1CC (stereo unspecified) | -4%
51 | O=c1c2cc(Br)ccc2nc(-c2ccc([N+](=O)[O-])cc2)n1O | 47% (active)
52 | CS(=O)(=O)N1CCC(C(=O)Nc2c(F)cccc2F)CC1 | -6%

Row | Compound | activity increase over dofetilide control, less the hit threshold
53 | CCc1c(C)nc(SC)n(CC#N)c1=O | -2%
54 | O=C(Nn1c(O)c(C=C2N=c3ccccc3=N2)sc1=S)c1cccc(Cl)c1 | 33% (active)
55 | CCCOC(=S)NC(=O)c1sc2ccccc2c1Cl | 30% (active)
56 | O=C(CSc1nnc(NC(=O)c2ccc(S(=O)(=O)N3CCOCC3)cc2)s1)Nc1ccccc1C(F)(F)F | -13%
57 | CCC(=O)N1CCCc2ccccc21 | -8%
58 | COCCn1c(=S)[nH]c2sc3c(c2c1=O)CCCC3 | 28% (active)
59 | CC1(C)Cc2c(sc3[nH]c(=S)n(Cc4ccccc4)c(=O)c23)CO1 | -10%
60 | C=CCn1c2ccccc2c(=O)c2cc(C#Cc3ccsc3)ccc21 | 17% (active)
61 | CN1C(=O)C2(OCC(C)([N+](=O)[O-])CO2)c2ccccc21 (stereo unspecified) | -7%
62 | O=C(c1ccccc1)c1nccn1-c1ccc(Cl)nn1 | -11%
63 | O=C1OCCC1Sc1nc2ccccc2c(=O)n1Cc1ccc(F)cc1 (stereo unspecified) | 9% (active)
64 | C/C(=N\NC(N)=S)c1cccnc1 | -8%
65 | CCOC(=O)c1c(O)c2ccccc2n(C)c1=O | 5% (active)
66 | Cc1cc2c(cc(C(=O)OC(C(=O)NCc3ccco3)C(C)C)n2C)o1 (stereo unspecified) | 2% (active)
67 | NC(=O)c1cccc(N=Cc2cc(Cl)cc(Cl)c2O)c1 | 6% (active)
68 | Cc1ccc(-n2c(=O)c3cc4c(=O)n(-c5ccc(C)c(C)c5)c(=O)c4c(C(=O)c4ccc(C(=O)O)cc4)c3c2=O)cc1C | -8%
69 | Cc1ccc(-c2c(=O)n(O)c3ccccc3[n+]2[O-])cc1 | 52% (active)
70 | CC(CCc1ccccc1)NC(=S)NC(=O)c1ccco1 (stereo unspecified) | 28% (active)
71 | Nc1nc2c(s1)CCc1c-2cnn1-c1ccccc1 | -46%
72 | CC(C)OC(=O)N(C)c1ccc(C(O)(C(F)(F)F)C(F)(F)F)cc1 | -8%
73 | Cc1ccc(CS(=O)(=O)c2ncc(Cl)c(C(=O)Nc3nnc(C)s3)n2)cc1 | -19%
74 | O=C(NCCc1ccc(F)cc1)c1coc(=O)c(Br)c1 | -17%
75 | CC1=Nc2ccc(C)cc2/C1=C/c1c(N)n2c(S(=O)(=O)C(C)C)nsc2nc1=O | -5%
76 | CCOC(=O)Cc1csc(NC(=S)NC(=O)c2ccccc2Br)n1 | 22% (active)
77 | O=C(CCN1C(=O)/C(=C/c2cccs2)SC1=S)Nc1cccc(C(=O)O)c1 | -13%
78 | CCCCN(C(=O)CC1CCCC1)c1c(N)n(CC(C)C)c(=O)[nH]c1=O | -4%

Row | Compound | activity increase over dofetilide control, less the hit threshold
79 | C=CCn1c(N2CCCCCC2)nc2c1c(=O)n(C)c(=O)n2C | -7%
80 | CCCn1c(CC)nc([N+](=O)[O-])c1S(=O)(=O)c1ccccc1 | 3% (active)
81 | CCNC(=O)C/C(C)=N/NC(=O)C(=O)Nc1ccc(CC)cc1 | 9% (active)
82 | Cc1ccc(NC(=S)NC(=O)c2ccc(Br)o2)c(C)c1 | 0%
83 | COc1cccc(C(=O)/C=C/Nc2ccc(S(=O)(=O)Nc3cnc4ccccc4n3)cc2)c1 | -22%
84 | O=C(NC(=S)Nc1ccccc1N1CCCC1)c1ccc(-c2cccc([N+](=O)[O-])c2)o1 | -6%
85 | CC(C)C(O)(C#CCN1CCCC1)c1ccccc1 (stereo unspecified) | -16%
86 | CCn1c(O)c(N=NC(=O)CNC(=O)c2ccccc2F)c2ccccc21 | -7%
87 | CCOc1ccccc1C(=O)NC1CC2CCCC(C1)N2Cc1nnnn1Cc1ccco1 (stereo unspecified) | -24%
88 | COc1ccc(C)cc1NC(=O)C(=O)NNC(=O)c1ccco1 | 55% (active)
89 | O=C(NC(=S)Nc1nc2ccc(F)cc2s1)c1ccco1 | 65% (active)
90 | S=c1[nH]c(-c2ccccc2)cn1/N=C/c1cccc2ccccc12 | 2% (active)
91 | Cc1cc(C)n(-c2nc(NCCCN(C)C)c3c4c(sc3n2)CCCC4)n1 | -10%
92 | Cc1ccccc1NC(=O)CN1C(=O)S/C(=C\c2ccc(-c3cc(C(=O)O)ccc3C)o2)C1=O | -3%
93 | Cc1ccc(/C=C/C(=O)c2ccccc(=O)c2O)c(C)c1 | 22% (active)
94 | O=C(COC(=O)c1ccc(Br)o1)NC1CCCCC1 | -6%
95 | O=C(COc1ccccc1)NC(=S)Nc1ccc2c(c1)Cc1ccccc1-2 | -9%
96 | O=C(COc1ccc2c3c(c(=O)oc2c1)CCC3)NCC1CCC(C(=O)O)CC1 (stereo unspecified) | -7%
97 | O=C(OCc1ccc([N+](=O)[O-])cc1)c1cc2ccccc2oc1=O | -25%
98 | O=C(NC1CCCC1)C(c1ccncc1)N(C(=O)Cn1nnc(-c2ccccc2F)n1)c1cccc(F)c1 (stereo unspecified) | -14%
99 | O=C(N/N=C/c1ccccc1[N+](=O)[O-])c1ccc(CN2CCOCC2)cc1 | -4%
100 | Cc1ccc(C2C(C#N)=C(N)OC3=C2C(=O)CC(C)(C)C3)s1 (stereo unspecified) | -4%
101 | O=C1c2ccccc2C(=O)N1Cc1cc(-c2ccccc2Cl)no1 | -7%
